Assay outcomes from PubChem BioAssay.
An excerpt weighted towards active compounds, which were near 19% of everything screened.
TGFb inhibitor: qHTS for Inhibitors of TGF-b; HepG2 CAGA-GFP TGF-b/SMAD3 reporter, GFP fluorescence, 18 h; TGF-beta stimulated, 500 pg/mL final; Potency, µM (top dose mostly 46.1 µM), for the others: at the highest dose activity, negative = inhibition, actives largely listed as inhibitors; actives 1.2% (n = 410,000); AID 588855, 2011; also: potency is read from the fitted curve at half-maximal effect; % is scaled to controls: 0 for no effect and ±100 for the full control effect; nearly all actives have a fitted effect of over 65% in size
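Using HEPG2 CAGA-GFP reporter cells at 1000 cells/well, we pinned test compounds, stimulated with recombinant TGF-beta (500 pg/mL final) and measured total well GFP after 18 h.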
TDP1 cell CPT: qHTS for Inhibitors of human tyrosyl-DNA phosphodiesterase 1 (TDP1): qHTS in cells in presence of CPT; chicken DT40 Tdp1-/-;hTDP1 cells + 20 nM CPT, ATP luminescence, 48 h; Potency, µM (top dose mostly 46.2 µM), for inactives: at the top dose activity change, negative = growth inhibition, most hits filed as inhibitors; actives 12% (n = 420,000); also: potency is read from the fitted curve at half-maximal effect; % is scaled to controls: 0 for no effect and ±100 for the full control effect; nearly all actives have a fitted effect of over 55% in size
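Chicken DT40 Tdp1-/- cells complemented with human TDP1, 400 cells/well, exposed to compounds plus 20 nM camptothecin for at least 48 h at 37 C; viability read as ATP content by CellTiter-Glo luminescence.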
HepG2 viability: qHTS for Inhibitors of TGF-b: Cytotox Counterscreen | HepG2 CAGA-GFP viability, ATP luminescence, 18 h | Potency, µM (doses to about 46.1 µM), for inactives: top-dose activity change, negative = cytotoxicity, hits mostly cytotoxic | actives 0.76% (n = 410,000); also: potency is read from the fitted curve at half-maximal effect
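HepG2 CAGA-GFP cells (1000/well, DMEM with 1% FBS) received compound, then TGF-beta at 500 pg/mL final, and were incubated 18 hours at 37 degrees C. Viability was read by CellTiter-Glo luminescence. Media-only wells were set as complete cell-killing and DMSO as no toxicity.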
IL1B secr inh: qHTS for Inhibitors of Inflammasome Signaling: IL-1-beta AlphaLISA Primary Screen; activity change, % at 57.5 µM; actives 4.7% (n = 360,000); AID 743279, 2014; THP-1 LPS/ATP IL-1B secretion, AlphaLISA, 16 h; active compounds read low; in the data active = activity change below about -50%; inconclusive = mostly about -30% to -49%; also: % is scaled to controls: 0 for no effect and ±100 for the full control effect
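Secreted IL-1B measured by AlphaLISA bead assay after 16 h compound exposure of THP-1 cells; compounds (final up to 57.5 uM) added 1 h before LPS (250 ng/mL) and ATP (1.25 mM) stimulation; lower signal means less secretion.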
DT40 TDP1 no CPT: qHTS for Inhibitors of human tyrosyl-DNA phosphodiesterase 1 (TDP1): qHTS in cells in absence of CPT | DT40 Tdp1-/- hTDP1 cells, no CPT, ATP luminescence, 48 h | Potency, µM (titrated, usually from 46.2 µM), inactives show at the highest dose activity change, negative = growth inhibition, actives largely listed as inhibitors | actives 15% (n = 420,000); also: potency is read from the fitted curve at half-maximal effect; % is scaled to controls: 0 for no effect and ±100 for the full control effect; nearly all actives have a fitted effect of over 55% in size
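Readout: luminescence from CellTiter-Glo after 30 min in the dark at RT. Cells: DT40 Tdp1-/- with stable hTDP1, 400/well. Exposure: compounds alone, ≥48 hr, 37 °C.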
TDP1 inh: qHTS Assay for Inhibitors of Tyrosyl-DNA Phosphodiesterase (TDP1); Potency, µM (titrated, usually from 130 µM), inactives show at the highest dose activity change, negative = inhibition, hits mostly inhibitors; Tyrosyl-DNA phosphodiesterase 1 (Homo sapiens), Q9NUW8; AID 485290, 2010; actives 0.28% (n = 350,000); recombinant TDP1, AlphaScreen DNA substrate cleavage; also: potency is read from the fitted curve at half-maximal effect; % is scaled to controls: 0 for no effect and ±100 for the full control effect; nearly all actives have a fitted effect of over 40% in size
Target sequence (Q9NUW8 whole entry, looked up): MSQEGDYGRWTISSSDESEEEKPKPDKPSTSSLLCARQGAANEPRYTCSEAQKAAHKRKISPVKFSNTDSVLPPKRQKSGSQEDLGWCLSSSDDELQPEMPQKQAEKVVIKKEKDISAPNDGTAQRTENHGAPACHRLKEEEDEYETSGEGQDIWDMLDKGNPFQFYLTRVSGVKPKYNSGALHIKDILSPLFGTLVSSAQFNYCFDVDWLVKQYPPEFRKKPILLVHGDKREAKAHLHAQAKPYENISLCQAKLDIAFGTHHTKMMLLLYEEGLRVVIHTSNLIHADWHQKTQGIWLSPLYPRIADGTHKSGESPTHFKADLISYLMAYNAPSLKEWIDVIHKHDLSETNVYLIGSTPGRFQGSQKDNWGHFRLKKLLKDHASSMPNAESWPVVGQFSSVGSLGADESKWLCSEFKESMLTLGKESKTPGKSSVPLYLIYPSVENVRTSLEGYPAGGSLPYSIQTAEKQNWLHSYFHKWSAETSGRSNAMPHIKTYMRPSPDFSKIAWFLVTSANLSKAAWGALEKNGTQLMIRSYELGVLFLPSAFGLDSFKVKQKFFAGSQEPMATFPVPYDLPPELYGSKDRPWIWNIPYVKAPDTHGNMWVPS
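AlphaScreen read-out: signal falls as enzyme removes the 3' tyrosine-FITC from a 5'-biotinylated DNA oligo (15 nM, 5 min, RT). Enzyme was E. coli-made recombinant Tdp1 at 1 nM, exposed to compound for 15 min beforehand; beads 10 ug/ml, 10 min.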
Numbers without * were called inactive; ? = inconclusive; · = no result shown; [ ] = remark or other dose. Unless noted, calls follow the shape of the dose curve; as a rule, active = well fitted curve in the direction sought with a large enough effect; inconclusive = small, poorly fitted or top-dose-only effect, or another doubt; inactive = no such curve, though single readings can be large; an effect the other way counts as inactive or inconclusive.

SMILES | TGFb inhibitor | TDP1 cell CPT | HepG2 viability | IL1B secr inh | DT40 TDP1 no CPT | TDP1 inh
Cc1ccc(NC(=O)c2ccccc2NC(=O)c2cccs2)cc1 | ? | -10.9% | -17.6% | 6.9 | -19.5% | 7.5%
COc1cc(/C=N/NC(=O)c2cc(-c3ccccc3OC(C)C)nc3ccccc23)ccc1O | -3.5% | ? | -44.2% | 3.2 | 1.84µM* | 2.6%
COc1cccc(CN2CCC(C(=O)N3CCN(c4ccccc4F)CC3)CC2)c1 | -13.8% | -4.9% | -8.5% | 0.0 | ? | 0.0%
NC(c1csc(Nc2ccccn2)n1)C1CCCCC1 (stereo not given) | -4.6% | 14.6µM* | -4.1% | -68.1* | 16.4µM* | ·
Cc1ccc(C(=O)CC2(O)C(=O)N(Cc3ccccc3)c3ccccc32)c(C)c1 (stereo not given) | ? | 23.1µM* | -28.2% | · | ? | ·
O=[N+]([O-])c1ccccc1SN(Cc1ccccc1)c1ccccn1 | -10.2% | ? | -20.1% | ? | 14.6µM* | 11.0%
CCOC(=O)CN1C(=O)S/C(=C/c2ccc(N3CCCCC3)o2)C1=O | -6.3% | -21.5% | 6.3% | -0.8 | -11.9% | 2.0%
O=S(=O)(Nc1cccc(-c2ccc(N3CCOCC3)nn2)c1)c1ccc(F)cc1F | -8.2% | -25.2% | -13.6% | · | -19.6% | 4.1%
CCOc1ccc2nc(SCC(=O)Nc3ccc(S(=O)(=O)N4CCCC4)cc3)c(C)cc2c1 | 22.7% | -22.2% | 14.2% | 38.2 | 0.4% | ·
C#CCNC(=O)C1=C[C@@H](C)[C@H](CCCO)[C@@H](OCC)O1 | ? | ? | -6.0% | 13.3 | 9.8% | ·
Cc1ccc(O)c(-c2cc(-c3cccc(F)c3)n[nH]2)c1 | 22.4µM* | ? | -84.0% | -11.6 | ? | 6.8%
O=C1c2cccc3cccc(c23)N1Cc1ccc(F)cc1 | -5.1% | 22.3% | -18.6% | -12.8 | 8.8% | -13.9%
C=CCn1c(SCC(=O)N2CCCCCC2)nc2ccccc2c1=O | -4.7% | ? | -21.2% | -15.8 | ? | 0.4%
Cc1cc2n(n1)CCC(=O)N2Cc1ccc(C(=O)Nc2ccc(Br)c(C)c2)cc1 | ? | -28.3% | -35.7% | · | ? | -5.6%
CC(Sc1ncnc2ccccc12)C(=O)Nc1ccc2c(c1)OCCO2 (stereo not given) | ? | 14.6µM* | -27.2% | -11.9 | 13µM* | 0.0%
CC(C)[C@@H](OCc1ccccc1)[C@H](C)CO/N=C1/[C@H]2OC2[C@@H](O)[C@H]2[C@H]1CCn1c(=O)n(-c3ccccc3)c(=O)n12 (stereo not given in full) | · | · | · | · | · | 2.6%[21 µM]
CCc1c(C)sc(NC(=O)c2cc(-c3ccc(OC)cc3)on2)c1C#N | -1.7% | 0.0% | -0.5% | · | -3.2% | 0.9%
Cc1ccc(NC(=O)CCC(=O)NNC(=O)COc2ccc([N+](=O)[O-])cc2)c(C)c1 | 9.0% | -23.9% | -4.2% | 2.4 | 5.4% | 0.7%
CCCCN(CCCC)/C(N)=N/c1nc(C)cc(C)n1 | -0.1% | 23.1µM* | -20.0% | 8.2 | ? | -2.7%
CCc1ccccc1NC(=O)Cn1c(=O)n(CC(=O)NCCc2ccccc2)c(=O)c2ccccc21 | 1.5% | -23.2% | -5.6% | · | -4.9% | 2.1%[12.3 µM]
CCOc1ccc(C(=O)C[n+]2cccc3cc(C)ccc32)cc1 | -17.3% | ? | -14.0% | ? | ? | ·
COc1ccc(C2=NS(=O)(=O)N(C)C(C(=O)NC3CCCCC3)=C2)cc1OC | -0.8% | 9.2µM* | -24.3% | 1.8 | 18.4µM* | ·
Cc1ccc(NCc2cc3cc4c(cc3n(CC(=O)Nc3ccc(F)cc3F)c2=O)OCCO4)cc1 | 11.2% | · | 2.3% | · | · | -5.6%
CN1/C(=C\C(=O)COC(=O)CN2C(=O)C3CC=CCC3C2=O)C(C)(C)c2ccccc21 (stereo not given) | -0.7% | ? | -31.5% | 58.7 | 18.4µM* | 2.1%
COc1ccc(CN2C(=O)C(NC(=O)c3ccccc3C)(C(F)(F)F)N=C2c2ccccc2)cc1 (stereo not given) | 1.3% | 20.6µM* | -26.8% | · | 14.6µM* | 4.5%
SMILES | TGFb inhibitor | TDP1 cell CPT | HepG2 viability | IL1B secr inh | DT40 TDP1 no CPT | TDP1 inh
COc1cc(NC(=O)c2nnn(CC(=O)Nc3ccccc3)c2N)cc(OC)c1 | -22.2% | 5.7% | -25.4% | · | -7.9% | -3.2%
COc1cccc(N2CCN(C(=O)c3cc4c(=O)n(Cc5cccs5)ccc4nc3C)CC2)c1 | -20.1% | 23.1µM* | -4.5% | · | ? | 1.9%
O=C(NN=Cc1ccc2c(c1)CCC2)c1ccccc1[N+](=O)[O-] | -2.3% | 23.1µM* | -18.8% | 2.8 | 18.4µM* | ·
CCCCC/S(CC1CC1(Cl)Cl)=N\S(=O)(=O)c1ccc(C)cc1 (stereo not given) | 8.4% | -3.3% | 0.3% | -4.6 | ? | 2.7%
CC(=O)Nc1cccc(-c2cc(NC(C)=O)c3ncc(-c4ccc(C(C)=O)cc4)n3c2)c1 | -3.9% | 5.17µM* | 3.0% | 0.0 | 7.31µM* | ·
CCOC(=O)c1c(C)[nH]c(C)c1S(=O)(=O)N1CCC(C(=O)Nc2ccc(C)c(N(C)C)c2)CC1 | -21.6% | -25.7% | -3.6% | · | ? | 5.3%
Cc1c(C(=O)NCc2ccc3c(c2)OCO3)sc2nc(-c3ccccc3)cn12 | -16.4% | ? | -15.9% | -16.7 | 14.6µM* | -2.5%
CCOc1ccc(CCNC(=O)C2CCCN(c3ncnc4c3nc3n4CCCCC3)C2)cc1 (stereo not given) | 3.1% | ? | -8.1% | -11.8 | 23.1µM* | 4.3%
